Where “and” joins values, the source holds several entries; their conditions need not be identical. Equal entries are not always repeated. About 79,000 compounds went through this panel and 15% of them were active in at least one assay; those are over-represented in the sample as a whole. Where a structure was tested more than once in an assay, its records may differ in their call. Calls of active or inactive are those of the source. Rule as the data show it: active = growth inhibition above about 70%; inactive = the rest.
Experiments:
[1] = NCI Yeast Anticancer Drug Screen. Data for the rad50 strain (AID 155);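 also: 0% = growth of vehicle-only cultures of the same strain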; details: S. cerevisiae rad50 strain growth inhibition, stronger effect = higher value
Outline: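 Vehicle-treated cultures provide the reference for the growth inhibition reported for compound-exposed, repair-deficient yeast.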

[2] = NCI Yeast Anticancer Drug Screen. Data for the mec2-1 strain (AID 157); details: S. cerevisiae mec2-1 strain, stronger effect = higher value
Outline: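 Growth inhibition is read against vehicle-treated controls after compound exposure of the mec2-1 yeast strain, which is defective in DNA damage repair or cell cycle control.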

[3] = NCI Yeast Anticancer Drug Screen. Data for the sgs1 mgt1 strain (AID 161);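 also: 0% = growth of cultures given vehicle only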; details: S. cerevisiae sgs1 mgt1 strain, stronger effect = higher value
Outline: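 Yeast cells carrying a defined DNA-repair defect were exposed to test compounds. Growth inhibition was measured relative to vehicle-treated controls.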

[4] = NCI Yeast Anticancer Drug Screen. Data for the cln2 rad14 strain (AID 165);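 also: 0% = growth equal to vehicle treated cultures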; details: S. cerevisiae cln2 rad14 strain, stronger effect = higher value
Outline: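 Growth inhibition, relative to vehicle-treated controls, is the read-out. The test organism is a yeast strain with defined genetic alterations, cln2 rad14.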

[5] = NCI Yeast Anticancer Drug Screen. Data for the bub3 strain (AID 167); details: S. cerevisiae bub3 mutant strain, stronger effect = higher value
Outline: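 Mutant yeast screening strain plus compound; vehicle-treated cultures serve as the 0% inhibition reference.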

[6] = NCI Yeast Anticancer Drug Screen. Data for the mlh1 rad18 strain (AID 175); details: S. cerevisiae mlh1 rad18 strain growth inhibition, stronger effect = higher value
Outline: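 Cells of a genetically altered yeast strain, deficient in DNA damage repair, were treated with compound. Their growth was then compared with that of vehicle-treated cultures to give inhibition.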

[7] = at 5.0 µM (retest, dose inferred, filed as 0.5)
[8] = at 50.0 µM (retest, dose inferred, filed as 5.0)

| Structure (SMILES) | growth inhibition [1, 7] | growth inhibition [1, 8] | growth inhibition ([1]; at 50.0 µM) | growth inhibition [2, 7] | growth inhibition [2, 8] | growth inhibition ([2]; at 50.0 µM) | growth inhibition [3, 7] | growth inhibition [3, 8] | growth inhibition ([3]; at 50.0 µM) | growth inhibition [4, 7] | growth inhibition [4, 8] | growth inhibition ([4]; at 50.0 µM) | growth inhibition [5, 7] | growth inhibition [5, 8] | growth inhibition ([5]; at 50.0 µM) | growth inhibition [6, 7] | growth inhibition [6, 8] | growth inhibition ([6]; at 50.0 µM) |
| --- | --- | --- | --- | --- | --- | --- | --- | --- | --- | --- | --- | --- | --- | --- | --- | --- | --- | --- |
| C[CH2][Sn]1([CH2]C)[c]2ccccc2Oc2cccc[c]21 | 99% (active) | 98% (active) | 99% (active) | 99% (active) | 99% (active) | 99.4% (active) | 99% (active) | 99% (active) | 99.3% (active) | 97% (active) | 98% (active) | 98.8% (active) | 99% (active) | 99% (active) | 99.2% (active) | 99% (active) | 99% (active) | 99% (active) |
| Oc1cccc2cccnc12 (tested in a mixture with another compound) | -6% (inactive) | 2% (inactive) | 73.5% (active) | -5% (inactive) | -6% (inactive) | 83.8% (active) | -4% (inactive) | 2% (inactive) | 64% (inactive) | -6% (inactive) | -10% (inactive) | -20.8% (inactive) | -5% (inactive) | -4% (inactive) | 89.8% (active) | 0% (inactive) | -15% (inactive) | 85.5% (active) |
| S=C(S)N1CCCCC1 | 42% (inactive) and 15% (inactive) | 57% (inactive) and 13% (inactive) | 73.5% (active) and 45.1% (inactive) and 29.9% (inactive) | 38% (inactive) and 19% (inactive) | 60% (inactive) and 6% (inactive) | 45.7% (inactive) and 90.3% (active) and 31.6% (inactive) | 42% (inactive) and 15% (inactive) | 99% (active) and 41% (inactive) | 60.5% (inactive) and 97.8% (active) and 25.5% (inactive) | 76% (active) and 3% (inactive) | 99% (active) and -48% (inactive) | 29.4% (inactive) and 33.2% (inactive) and 0.25% (inactive) | 56% (inactive) and 0% (inactive) | 90% (active) and -1% (inactive) | 37.6% (inactive) and 99.3% (active) and -10.9% (inactive) | 46% (inactive) and 31% (inactive) | 56% (inactive) and 27% (inactive) | 52.8% (inactive) and 70.8% (active) and 59.6% (inactive) |
| C=Cc1cc(OC)c2c(c1)c(=O)oc1c2cc(OC)c2c(O)ccc(C3OC(C)C(O)C(C)(O)C3O)c21 (centres undefined) | 96% (active) | 97% (active) | 90.8% (active) | 97% (active) | 97% (active) | 91.8% (active) | 97% (active) | 98% (active) | 90.3% (active) | 97% (active) | 97% (active) | 90.1% (active) | 97% (active) | 98% (active) | 89.4% (active) | 96% (active) | 96% (active) | 89.9% (active) |
| CN1CN(c2ccccc2)C2(CCN(C3Nc4ccccc4O3)CC2)C1=O (centres undefined) | 7% (inactive) | 33% (inactive) | 40% (inactive) | 2% (inactive) | 26% (inactive) | 44.5% (inactive) | -1% (inactive) | 30% (inactive) | 58.5% (inactive) | 31% (inactive) | 42% (inactive) | 35% (inactive) | -16% (inactive) | -4% (inactive) | 50.8% (inactive) | 10% (inactive) | 57% (inactive) | 45.6% (inactive) |
| CC(=O)[CH-]C(=O)c1ccccc1.CC(=O)[CH-]C(=O)c1ccccc1.C[C@]12CCC(=O)C=C1CC[C@@H]1C2CC[C@@]2(C)C1CC[C@@H]2[O-].C[C@]12CCC(=O)C=C1CC[C@@H]1C2CC[C@@]2(C)C1CC[C@@H]2[O-].Cl.[Ti+4] (some centres undefined) | 41% (inactive) | 78% (active) | 76.8% (active) | 35% (inactive) | 84% (active) | 70.8% (active) | 39% (inactive) | 85% (active) | 78.8% (active) | 26% (inactive) | 48% (inactive) | 50.9% (inactive) | 37% (inactive) | 86% (active) | 76.5% (active) | 47% (inactive) | 84% (active) | 73.2% (active) |
| CNC(=O)Oc1ccccc1/C=N\Sc1ccc(Cl)cc1 | -2% (inactive) | 21% (inactive) | 97.2% (active) | 1% (inactive) | 21% (inactive) | 99% (active) | 3% (inactive) | 43% (inactive) | 98.9% (active) | -4% (inactive) | 10% (inactive) | 82.8% (active) | -4% (inactive) | 6% (inactive) | 98.6% (active) | -2% (inactive) | 35% (inactive) | 99.2% (active) |
| CC(CN1CCCCCCC1)C(C#N)(c1ccccc1)c1ccccc1 (centres undefined) | 4% (inactive) | 47% (inactive) | 66.1% (inactive) | 3% (inactive) | 39% (inactive) | 47.6% (inactive) | 19% (inactive) | 74% (active) | 67.5% (inactive) | 6% (inactive) | 46% (inactive) | 84.1% (active) | 9% (inactive) | 68% (inactive) | 55.4% (inactive) | 10% (inactive) | 55% (inactive) | 70.3% (active) |
| CC1(C)CC(=O)C([Se]C2=C(O)CC(C)(C)CC2=O)=C(O)C1 | 96% (active) | 99% (active) | 99.6% (active) | 91% (active) | 99% (active) | 99.8% (active) | 86% (active) | 99% (active) | 99.8% (active) | 35% (inactive) | 99% (active) | 99.4% (active) | 40% (inactive) | 99% (active) | 99.6% (active) | 94% (active) | 99% (active) | 99.3% (active) |
| O=S(=O)(c1ccccc1)N1C2C3CCC(CC3)C21 (centres undefined) | -1% (inactive) | -4% (inactive) | 1.2% (inactive) | -11% (inactive) | -16% (inactive) | 2.75% (inactive) | -3% (inactive) | -32% (inactive) | 23% (inactive) | -1% (inactive) | 3% (inactive) | 7.65% (inactive) | 14% (inactive) | 96% (active) | 76.6% (active) | -13% (inactive) | -5% (inactive) | 1.5% (inactive) |
| O=C(O)/C=C\c1c[nH]c2ccccc12 | 10% (inactive) | 97% (active) | 75.8% (active) | -2% (inactive) | 89% (active) | 38.3% (inactive) | 2% (inactive) | 87% (active) | 60.2% (inactive) | -6% (inactive) | 89% (active) | 1.45% (inactive) | -2% (inactive) | 95% (active) | 50.8% (inactive) | -17% (inactive) | 97% (active) | 42.4% (inactive) |
| CC(C)=[CH][Sb]([Br])([CH]=C(C)C)([CH]=C(C)C)[c]1ccccc1 | -9% (inactive) | 8% (inactive) | 56.5% (inactive) | -14% (inactive) | 27% (inactive) | 45.8% (inactive) | -14% (inactive) | 16% (inactive) | 32.5% (inactive) | -19% (inactive) | 6% (inactive) | -11.8% (inactive) | -3% (inactive) | 22% (inactive) | 64.9% (inactive) | -11% (inactive) | 10% (inactive) | 40.5% (inactive) |
| COC1=CC2=CCC3C(CCC4(C)C3CCC4(C)OC(C)=O)C2(C)CC1 (centres undefined) | -2% (inactive) | 66% (inactive) | 51.4% (inactive) | 2% (inactive) | 43% (inactive) | 36.5% (inactive) | 0% (inactive) | 82% (active) | 56.4% (inactive) | 0% (inactive) | 35% (inactive) | 30.6% (inactive) | -12% (inactive) | 24% (inactive) | 76.6% (active) | -2% (inactive) | 76% (active) | 55.5% (inactive) |
| CCC[CH2][Sn]([N]=C=S)([N]=C=S)[N]=C=S.O=P(c1ccccc1)(c1ccccc1)c1ccccc1.O=P(c1ccccc1)(c1ccccc1)c1ccccc1 | -5% (inactive) | 27% (inactive) | 50.3% (inactive) | -4% (inactive) | 15% (inactive) | 61.2% (inactive) | -4% (inactive) | 46% (inactive) | 83.2% (active) | -2% (inactive) | 10% (inactive) | 23.1% (inactive) | -4% (inactive) | 33% (inactive) | 46.2% (inactive) | -4% (inactive) | 44% (inactive) | 75.3% (active) |
| CCC1(O)C(=O)OCc2c1cc1n(c2=O)Cc2cc3cc([N+](=O)[O-])ccc3nc2-1 (centres undefined) | 76% (active) | 95% (active) | 77.9% (active) | 10% (inactive) | 46% (inactive) | 43.4% (inactive) | 21% (inactive) | 33% (inactive) | 24.9% (inactive) | 14% (inactive) | 8% (inactive) | -2.9% (inactive) | 13% (inactive) | 10% (inactive) | -21.3% (inactive) | 10% (inactive) | 32% (inactive) | 59.5% (inactive) |
| O=C(COc1ccc(Cl)c(Cl)c1)N(Cc1ccccc1)Cc1ccc[n+](Cc2ccc(Cl)cc2S(=O)(=O)F)c1 | 8% (inactive) | 84% (active) | 54% (inactive) | 44% (inactive) | 42% (inactive) | 54.9% (inactive) | 2% (inactive) | 62% (inactive) | -0.3% (inactive) | 10% (inactive) | 78% (active) | 50.4% (inactive) | 2% (inactive) | 82% (active) | 42.4% (inactive) | 6% (inactive) | 96% (active) | 60.1% (inactive) |
| CC(C)c1cccc(C(C)C)c1NC(=O)C(=O)CC(=O)CC(c1ccccc1)c1c(O)c2ccccc2oc1=O (centres undefined) | 8% (inactive) | 8% (inactive) | 59.4% (inactive) | -12% (inactive) | -12% (inactive) | 43% (inactive) | 11% (inactive) | 11% (inactive) | 71% (active) | -2% (inactive) | -2% (inactive) | 55.2% (inactive) | -1% (inactive) | -1% (inactive) | 70.7% (active) | 7% (inactive) | 7% (inactive) | 58.6% (inactive) |
| Cc1cc(C)[n+](CCOc2ccc(/C(=C(/Cl)c3ccccc3)c3ccccc3)cc2)c(C)c1 | 99% (active) | 99% (active) | 91.7% (active) | 83% (active) | 83% (active) | 91.9% (active) | 73% (active) | 73% (active) | 92.2% (active) | 97% (active) | 97% (active) | 91.7% (active) | 67% (inactive) | 67% (inactive) | 90% (active) | 82% (active) | 82% (active) | 89.8% (active) |
